# Screening results (PubChem BioAssay)
# Most compounds without a hit are left out; they make up all but 19% or so of the library.
# uPA surface inh = cell surface uPA generation inhibition; cell surface uPA generation assay, qHTS; Potency, µM (doses to about 38.3 µM), inactives show top-dose activity change, negative = inhibition, usual class: inhibitors; 0.31% of 330,000 active; active = well fitted inhibition curve with a large enough effect; inconclusive = small, poorly fitted or top-dose-only effect; inactive = no such curve, though single readings can be large or run the other way; tested in mouse RAW 264.7 cells; also: potency is read from the fitted curve at half-maximal effect; nearly all actives have a fitted effect of over 55% in size
# IL1B secr inh = blocks inflammasome-driven IL-1 beta release | THP-1 LPS/ATP IL-1B secretion, AlphaLISA, 16 h; stronger effect = lower value | activity change, % at 57.5 µM | 4.7% of 360,000 active | AID 743279; in the data active = activity change below about -50%; inconclusive = mostly about -30% to -49%
#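 Secreted IL-1B measured by AlphaLISA bead assay after 16 h compound exposure of THP-1 cells; compounds (final up to 57.5 uM) added 1 h before LPS (250 ng/mL) and ATP (1.25 mM) stimulation; lower signal means less secretion.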
# HT1080 IDH1KD tx = HT-1080 IDH1 knockdown cell toxicity (counter line). Potency, µM (top dose mostly 46.1 µM), without a hit: at the highest dose activity, negative = toxicity, actives largely listed as cytotoxic. AID 686971. HT-1080 IDH1 knockdown viability, ATP luminescence, 48 h. 2% of 360,000 active;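 also: potency is read from the fitted curve at half-maximal effect; 0% = DMSO wells and -100% = cell-free medium wells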
#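 After a 2 h attachment period, IDH1KD HT-1080 cells took pin-transferred compound for 48 h at 37 °C; ATP-based luminescence after 10 min room-temperature reagent incubation reported viability.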
# DT40 TDP1 no CPT = qHTS for Inhibitors of human tyrosyl-DNA phosphodiesterase 1 (TDP1): qHTS in cells in absence of CPT; DT40 Tdp1-/- hTDP1 cells, no CPT, ATP luminescence, 48 h; Potency, µM (top dose mostly 46.2 µM), for the others: top-dose activity change, negative = growth inhibition, actives largely listed as inhibitors; 15% of 420,000 active; also: potency is read from the fitted curve at half-maximal effect; nearly all actives have a fitted effect of over 55% in size
#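 Compound effects on proliferation are scored in DT40 Tdp1-/-;hTDP1 cells in the absence of CPT. ATP levels (CellTiter-Glo luminescence) are recorded after a ≥48 hr, 37 °C incubation.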
# HT1080-NT tox = kills 2HG-producing HT-1080-NT fibrosarcoma cells; HT-1080-NT fibrosarcoma viability, CellTiter-Glo ATP luminescence, 48 h; Potency, µM (top dose mostly 46.1 µM), without a hit: at the highest dose activity, negative = less viability, actives largely listed as cytotoxic; 1.6% of 360,000 active; AID 686970;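 also: NT is the 2HG producing partner of a matched IDH1 knockdown line; potency is read from the fitted curve at half-maximal effect; 0% = DMSO-treated cells and -100% = media-only wells without cells; nearly all actives have a fitted effect of over 55% in size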
#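 Fibrosarcoma NT cells, 750 per well in 5% FBS RPMI, were exposed to compound for 48 hours. Viability: CellTiter-Glo luminescence.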
# TDP1 cell CPT = growth inhibition of DT40 Tdp1-/-;hTDP1 cells with camptothecin (screen for TDP1 inhibitors); AID 686979; 12% of 420,000 active; chicken DT40 Tdp1-/-;hTDP1 cells + 20 nM CPT, ATP luminescence, 48 h; Potency, µM (series often up to 46.2 µM), for inactives: at the highest dose activity change, negative = growth inhibition, actives largely listed as inhibitors; also: potency is read from the fitted curve at half-maximal effect; nearly all actives have a fitted effect of over 55% in size
#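 Chicken DT40 Tdp1-/- cells stably complemented with human TDP1 were seeded at 400 cells/well in medium containing 20 nM camptothecin, exposed to pin-transferred compounds, and grown at 37 °C for at least 48 hr. Viability was read as ATP luminescence.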
# * marks the source's active call; other numbers are inactive results; ? = inconclusive; . = no result shown. Unless noted, calls follow the shape of the dose curve; as a rule, active = well fitted curve in the direction sought with a large enough effect; inconclusive = small, poorly fitted or top-dose-only effect, or another doubt; inactive = no such curve, though single readings can be large; an effect the other way counts as inactive or inconclusive. Unless noted, % is scaled to controls: 0 for no effect and ±100 for the full control effect.
SMILES,uPA surface inh,IL1B secr inh,HT1080 IDH1KD tx,DT40 TDP1 no CPT,HT1080-NT tox,TDP1 cell CPT
Cc1cc(C)nc(/N=C(\N)Nc2cccc([N+](=O)[O-])c2)n1,3%,-97*,-2%,?,4%,?
CCCn1nc(NC(=O)c2cccc(Cl)c2)c2cc3cccc(C)c3nc21,.,.,.,-13%,.,?
N#Cc1c2c(c(Nc3ccc(F)cc3)n3c1nc1ccccc13)CCCC2,-4%,11,-24%,18µM*,-2%,16µM*
COCCn1c(SCC(=O)Nc2cccc(C)c2C)nc2c(oc3ccccc32)c1=O,.,.,.,-13%,.,-13%
O=c1[nH]c(/C=C/c2ccccc2F)nc2ccccc12,?,34,5.8µM*,2.9µM*,?,2.9µM*
CCCCC(=O)OCc1c(-c2cccc(OC)c2)ncc2ccccc12,2%,-1,-1%,?,-1%,?
Cc1ccc(N(C)C(=O)C2CCN(S(=O)(=O)c3c(C)noc3/C=C/c3c(C)cc(C)cc3C)CC2)cc1,.,.,.,21µM*,.,?
CS(=O)(=O)c1ccc(-c2nnc(NC(=O)c3ccc(S(=O)(=O)N4CCCC4)cc3)o2)cc1,14%,3,-16%,6%,-12%,0%
Cc1ccc(CN2CCN(C3CCN(S(=O)(=O)N(C)C)CC3)C(=O)C2=O)cc1,.,.,.,10%,.,2%
Cc1cc(C)cc(CSc2ccc(S(=O)(=O)N3CCCC3)cn2)c1,17%,13,-6%,?,-2%,?
CC(C)C[C@@H](CSc1ccccc1)N1CCN(CCc2ccccc2)CCC1=O,?,18,-14%,21µM*,-12%,?
O=C(CCC1N=C2c3ccccc3N=C(SCC(=O)Nc3ccc(F)cc3)N2C1=O)NCc1cccs1 (configuration not stated),.,.,.,15µM*,.,15µM*
Cc1cc(Cl)ccc1OCC(=O)N1CCC(c2nc3ccccc3o2)CC1,.,.,.,16µM*,.,?
CN(C)CCCN1c2ccccc2CCc2ccccc21,-5%,?,-4%,.,-2%,.
Cn1c(=O)c2nc(NCc3ccccc3)cnc2n(C)c1=O,1%,8,13%,13µM*,-2%,?
COc1ccc2c(-c3ccccc3)cc(SCC(=O)NC3CCS(=O)(=O)C3)nc2c1 (configuration not stated),-2%,-82*,?,-25%,?,-24%
COc1ccc(-c2noc(N3CCC(C(=O)N4CCN(c5ccccn5)CC4)CC3)n2)cc1,-8%,?,-14%,10µM*,-15%,23µM*
Cc1nn(CC(=O)NCCCN2CCCC2=O)c(C)c1[N+](=O)[O-],-4%,-3,-16%,-12%,-1%,-18%
Cc1cccc(-c2cc(NCCc3cccnc3)n3nccc3n2)c1,.,14,12%,-3%,14%,-17%
CC(C)C(NC(=O)COc1ccc2ccccc2c1)C(=O)N/N=C/C=C/c1ccccc1 (configuration not stated),.,-1,3%,?,-1%,13µM*
Cc1sc2nc(CN3CCOCC3)nc(Cl)c2c1C,-1%,-96*,-5%,-15%,2%,-10%
CN(c1ccc(C(=O)NC2CCCC2)cc1)S(=O)(=O)c1ccccc1,-8%,5,-10%,?,-2%,-23%
O=C(Nc1nc2n(n1)C(c1ccccc1)C=C(c1ccccc1)N2)c1ccco1 (configuration not stated),-3%,-3,15%,11%,24%,6%
CSC(=NC#N)N1CCN(c2ccc([N+](=O)[O-])cc2)CC1,-10%,16,-1%,?,-11%,?
N=c1c(S(=O)(=O)c2ccc(Cl)cc2)cc2c(=O)n3ccccc3nc2n1Cc1ccco1,0%,-12,-16%,?,-3%,?
SMILES,uPA surface inh,IL1B secr inh,HT1080 IDH1KD tx,DT40 TDP1 no CPT,HT1080-NT tox,TDP1 cell CPT
CC(C)OC(=O)CC(=O)CSc1nc(-c2ccc(F)cc2)cc(-c2ccccc2)c1C#N,-1%,28,-14%,?,-6%,-18%
CCOc1cccc(-c2c(C(=O)N/N=C/c3cccs3)nnn2-c2nonc2N)c1,6%,-6,2%,7%,-2%,-17%
O=C1NC[C@H](CCCCN2CCN(CC3CCCCC3)C(=O)C2=O)N(CCc2ccccc2)C1=O,.,6,19%,-10%,21%,6%
Cc1ccc(NC(=O)C(=O)NCC2CCCN2S(=O)(=O)c2cccs2)cc1 (configuration not stated),-5%,-13,-1%,?,2%,?
CCCNC(=O)C1(C)CCCN(Cc2ccc(Oc3ccccc3)cc2)C1 (configuration not stated),.,0,?,18µM*,-28%,21µM*
CCOc1ccc(C(=O)C2CCN(C(=O)c3ccc([N+](=O)[O-])cc3)CC2)cc1,-6%,-3,-15%,21µM*,-16%,?
C#CC[N+](CC)(CC)CC#Cc1ccccc1,2%,23,-3%,18µM*,1%,?
O=C(NCc1cc(C(F)(F)F)cc(C(F)(F)F)c1)c1cc(-c2cc(F)ccc2OCC2CCCO2)n[nH]1 (configuration not stated),.,13,8%,5%,14%,-15%
COc1ccc(-c2noc(Cn3c(=O)c4ccccc4n(CC(=O)Nc4cccc(OC)c4)c3=O)n2)cc1,.,.,.,21µM*,.,?
CCc1cccc(CC)c1NC(=O)CSc1nc2ccc(N3C(=O)C4C5C=CC(C5)C4C3=O)cc2s1 (configuration not stated),-8%,-18,?,18µM*,-18%,21µM*
Cn1cc(CCC(=O)N2CCCC(N3CCN(c4ccccc4F)CC3)C2)cn1 (configuration not stated),1%,12,?,14%,?,-10%
Cc1ccc2nc(-c3cccc(SC4CCCCC4)c3)c(NCc3ccccc3)n2c1,?,-3,-22%,18µM*,?,26µM*
O=C(CSc1nc2ccccc2[nH]1)N1CCN(c2ccc(F)cc2)CC1,11%,-12,-3%,?,-1%,?
O=C(NCCCN1CCOCC1)c1cc2c(s1)-c1ccccc1OC2,-6%,?,-29%,-29%,-21%,-30%
C[C@H]1C[C@]2(O[C@@H]2C)C(=O)O[C@@H]2CCN(C)C/C=C(/COC(=O)[C@]1(C)O)C2=O,.,.,.,4%,.,-5%
COC(=O)c1c(NC(=O)CN2C(=O)C(=O)N(CC(C)C)C2=O)sc2c1CCCCC2,0%,17,0%,-10%,5%,2%
